Data taken from PubChem BioAssay AID1645851 (National Center for Advancing Translational Sciences (NCATS), 2021).
“And” between values parts separate entries of the source, which are not always exact repeats. Equal values may be shown once. The whole screen tested about 140,000 compounds, of which about 1,200 (0.86%) were called active. Cut-off read from the data, not from the text of the source: active = activity change below about -25%; inactive = the rest. For the sample, actives were picked, then their nearest neighbours and some compounds at random.

Each compound was assayed against Inositol hexakisphosphate kinase 1 (Homo sapiens) (UniProt Q92551) (assay: Primary qHTS assay for small molecule inhibitors of Inositol hexaphosphate kinase 1 (IP6K1)). Conditions: ADP-Glo luminescence, 2 h, hits give low values.
Text: Assay Provider: Huijun Wei, M.S., Ph.D. School of Medicine, Johns Hopkins University, Baltimore, MD Inositol hexakisphosphate kinases (IP6Ks) catalyze pyrophosphorylation of inositol hexakisphosphate (IP6) into inositol 5-diphospho-1,2,3,4,6-pentakisphosphate (IP7), which is involved in numerous areas of cell physiology including glucose homeostasis, blood coagulation and neurological development. Inhibition of IP6Ks may be effective for the treatment of Type II diabetes, thrombosis, and psychiatric disorders. We performed a quantitative high throughput screen (qHTS) of 158,410 compounds for IP6K1 inhibitors using ankinase activity ADP-Glo Max assay. […] Medicinal chemistry SAR efforts in three chemical series identified potent IP6K1 inhibitors, which were further validated in an orthogonal LC-MS IP7 analysis.
PROTOCOL TABLE SEQUENCE No. (e.g., 1, 2, 3, etc.); […] (e.g., Cells, Incubation, Reagent, etc.); VALUE and DESCRIPTION. 1. Reagent, 3 uL of 1.3 mM ATP and 130 uM IP6 mixture in assay buffer was dispensed to a white, 1536-well assay plate. 2. Compound, 23 nL of compounds of the top two doses (57.5 uM and 19.1 uM final concentration) of the libraries were dispensed into the mixture using the Kalypsis pintool. 3. Reagent, 1 uL of 2.4 uM IP6K1 was dispensed to the assay plates. 4. Incubation, 2 hr incubation at room temperature. 5. Reagent, 2 uL of ADP-Glo reagent was added to the wells. 6. Incubation, 1 hr incubation at room temperature. 7. Reagent, 4 uL or ADP-Glo substate was added to the wells. 8. Incubation, 45 min incubation at room temperature. 9. Detection, luminescence signal was detected using the ViewLux microplate imager (PerkinElmer).
% is set by controls: 0 for no effect and ±100 for the full control effect.
Note: series mostly up to about 58 µM.

Chain of Inositol hexakisphosphate kinase 1 (Homo sapiens) (Q92551 whole entry, looked up): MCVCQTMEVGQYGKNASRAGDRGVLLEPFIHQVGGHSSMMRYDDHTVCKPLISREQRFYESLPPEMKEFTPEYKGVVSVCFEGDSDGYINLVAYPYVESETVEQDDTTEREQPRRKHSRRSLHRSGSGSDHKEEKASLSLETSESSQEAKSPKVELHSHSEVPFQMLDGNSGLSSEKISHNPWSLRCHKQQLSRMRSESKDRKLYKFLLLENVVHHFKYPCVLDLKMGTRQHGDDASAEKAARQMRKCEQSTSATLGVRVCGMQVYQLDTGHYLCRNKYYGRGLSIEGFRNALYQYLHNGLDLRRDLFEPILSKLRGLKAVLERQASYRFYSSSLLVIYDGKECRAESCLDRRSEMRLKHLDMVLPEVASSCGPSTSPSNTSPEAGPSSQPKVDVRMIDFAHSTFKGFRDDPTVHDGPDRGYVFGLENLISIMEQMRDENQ

| Structure (SMILES) | activity change |
| --- | --- |
| Cc1cc(N2CCC3(CC2)CC(c2ccccc2)C(=O)N3C)ncn1 (stereo not given) | 10.4% (inactive) |
| CC(C)Cn1c(=O)c(C(=O)NCc2ccc(F)cc2)nc2cccnc21 | 8.42% (inactive) |
| O=S(=O)(N[C@@H]1CCOC[C@H]1Oc1ccccn1)c1ccc(Cl)s1 | -5.56% (inactive) |
| O=C(OCCN1CCOCC1)c1cccnc1Nc1cccc(C(F)(F)F)c1 | -58.6% (active) |
| COc1ccccc1NC(=O)c1cc(S(=O)(=O)NCCc2ccccc2)ccc1F | 14.4% (inactive) |
| CC1(c2ccccc2)N(Cc2ccccc2F)C(=O)OC12CCN(Cc1cccc(O)c1)CC2 (stereo not given) | -6.41% (inactive) |
| O=C(c1ccccc1Cl)N1CCN(C(=O)c2nc3cccnc3n(Cc3ccccc3)c2=O)CC1 | -2.58% (inactive) |
| CC(C)(C)OC(=O)N1CCC(c2c(C(=O)NCc3ccccn3)cnn2-c2ccc(F)cc2)CC1 | -1.08% (inactive) |
| Nc1nc2c(s1)C(c1ccccc1)CC(=O)N2 (stereo not given) | -56.5% (active) |
| O=C1CCN(CC(O)COc2ccccc2)c2cc3c(cc2CN1CC1CC1)OCO3 (stereo not given) | -10.5% (inactive) |
| COc1ccc(-c2nc(CCNC(=O)c3ccc(Br)o3)cs2)cc1 | -32.8% (active) |
| Cc1cc(Cl)ccc1OCC(=O)N1CCc2n[nH]c(=O)n2CC1 | -14.4% (inactive) |
| CC1=C(C(=O)N(C)C)C(c2ccc(Cl)cc2)N2C(CC(=O)NC(C)c3ccccc3)=CSC2=N1 (stereo not given) | 33.5% (inactive) |
| CCOC(=O)c1cc(-c2ccc(OC)c(S(=O)(=O)Nc3ccc(OC)cc3OC)c2)on1 | 1.78% (inactive) |
| COc1ccc(C2Cn3nnc(C(=O)N4CCN(C(=O)c5cccc(Cl)c5)CC4)c3CO2)cc1 (stereo not given) | 2.61% (inactive) |
| O=C(Nc1cccc(-c2nc3ccccc3o2)c1)c1cccc(Br)c1 | 18.7% (inactive) |
| COc1ccc(Cl)cc1-c1ccc2c(c1)C(=O)N1CCN(C(=O)CSC)C[C@@H]1C(=O)N2 | -8.89% (inactive) |
| CN(c1ccccc1)c1cc(=O)c2ccnc(NC3CCOCC3)c2o1 | -36.2% (active) |
| CCCS(=O)(=O)c1ncc(Cl)c(C(=O)Nc2scc(-c3ccccc3)c2C(=O)OCC)n1 | -31.2% (active) |
| Cc1ccc(NC(=O)c2cc(S(=O)(=O)NCCC3=CCCCC3)ccc2F)cc1C | -26.3% (active) |
| O=[S+]([O-])(c1ccccc1)N1CC2(COCCN(Cc3cc(F)ccc3F)C2)C1 | 8.88% (inactive) |
| COc1ccc(NC(=O)N2CCC(CC(=O)NCc3ccccc3)C2)cc1OC (stereo not given) | -12.4% (inactive) |

| Structure (SMILES) | activity change |
| --- | --- |
| Cc1noc2c(-c3cccc(CO)c3)cc(-c3ccccc3)nc12 | -16.9% (inactive) |
| Cn1ncc2c(C(=O)N3CCN(c4ncccn4)CC3)cc(-c3ccc(C(F)(F)F)cc3)nc21 | 2.25% (inactive) |
| COC(=O)NC1CCCN(c2ccc3nnc(-c4ccccc4)n3n2)C1 (stereo not given) | -6.13% (inactive) |
| COc1cccc(Nc2n[nH]c(C(O)c3cccc(C(F)(F)F)c3)n2)c1 (stereo not given) | -3.83% (inactive) |
| CCOC(=O)[C@@H]1[C@@H](O)C(=O)N(Cc2ccccc2)C12CCN(C(=O)c1cc3ccccc3s1)CC2 | 14.8% (inactive) |
| CCN1c2cc(C(=O)NCc3ccccc3C(F)(F)F)ccc2C(=O)N2CCCCCC21 (stereo not given) | -7.94% (inactive) |
| CCOC(=O)c1ccc(NC(=O)CCS(=O)(=O)c2ccc3c(c2)oc(=O)n3C)cc1 | 9.62% (inactive) |
| Cn1ncc2c(C(=O)NCc3ccc(Cl)cc3)cc(-c3ccc(F)cc3)nc21 | 11.6% (inactive) |
| Cc1ccccc1Cc1c(C)nc2c(C(=O)N3CCc4c(c(-c5nncn5C)nn4C)C3)cnn2c1C | 9.9% (inactive) |
| COc1ccccc1NC(=O)C1=C(C)Nc2ncnn2C1c1sccc1C (stereo not given) | -0.661% (inactive) |
| O=C(NCc1ccc2c(c1)OCO2)C1CCCN(Cc2cccc(-c3cccs3)c2)C1 (stereo not given) | -3.87% (inactive) |
| Cc1ccc(NC(=O)c2nc(S(=O)(=O)Cc3cccc(C)c3)ncc2Cl)cc1 | -17.5% (inactive) |
| O=C(Cc1cccc(F)c1)N1CCC[C@H]1c1nc(-c2ccc(F)cc2)n[nH]1 | 21.1% (inactive) |
| N#Cc1ccc(C(=O)Nc2ccc([C@H]3OCC(=O)N(Cc4cccnc4)[C@@H]3CO)cc2)cc1 | -3.68% (inactive) |
| CCN(CC)CCNC(=O)C12CCCC=C1N(Cc1ccccc1)C(=O)CC2 (stereo not given) | 7.12% (inactive) |
| Cc1cc(=O)n(CC(=O)NCCc2ccc(Cl)cc2)c(N2CCc3ccccc3C2)n1 | 19.5% (inactive) |
| O=Cc1cccc(-c2cc(F)cc(F)c2)c1 | -5.81% (inactive) |
| CCOC(=O)c1ccc(NC(=O)CCn2cnnn2)cc1 | 7.68% (inactive) |
| O=c1cc(-c2cccnc2)oc2c(-c3ccccc3O)nccc12 | -32.5% (active) |
| O=C(NCc1ccc(F)c(F)c1)C1CCCN(Cc2cccc(-c3cccs3)c2)C1 (stereo not given) | 0.462% (inactive) |
| CSc1ccc(-c2ccc(C=O)cc2)cc1 | -28.5% (active) |
| Cc1noc(C)c1-c1nccc2c(=O)cc(N3CCOCC3)oc12 | -13.2% (inactive) |

| Structure (SMILES) | activity change |
| --- | --- |
| COc1ccccc1-c1cc(-c2cn[nH]c2)c2onc(C)c2n1 | -25.3% (active) |
| COc1ccc(C2Cn3nnc(C(=O)N4CCN(C(=O)c5ccc(C)cc5C)CC4)c3CO2)cc1 (stereo not given) | -25.2% (active) |
| CCN(Cc1ccccc1)C(=O)CCc1ccc2c(c1)CN(C(=O)NC(C)C)CCO2 | -13.8% (inactive) |
| COc1ccc(C2Cn3nnc(C(=O)N4CCC(C(=O)NCc5ccc(C)cc5)CC4)c3CO2)cc1 (stereo not given) | -5.17% (inactive) |
| CCc1ccc(CN(C)C(=O)c2ccc3oc(-c4cccc(F)c4)nc3c2)nc1 | 12.9% (inactive) |
| COc1ccc(-c2nc(-c3ccccc3)nc3c2CN(C(=O)c2ccc(C)cc2)CC3)cc1 | 6.25% (inactive) |
| COc1ccc(OCCCn2c(C3CC(=O)N(c4ccc(F)cc4)C3)nc3ccccc32)cc1 (stereo not given) | -3.06% (inactive) |
| CCOC(=O)c1cc2c(=O)n3ccccc3nc2n(CC2CCCO2)c1=NC(=O)c1ccc(C(C)(C)C)cc1 (stereo not given) | -2.99% (inactive) |
| Cc1cc(C(=O)N2CCC3(CCCNC3=O)C2)ccc1N1CCOCC1 (stereo not given) | 11% (inactive) |
| O=C(Nc1cccnc1)[C@@H]1C[C@@H](c2ccc(F)cc2)N([S+](=O)([O-])c2ccccc2)C1 | 19.9% (inactive) |
| CNC(=O)[C@@H]1C[C@@H](n2cc(CNC(=O)Nc3cccc(Cl)c3C)nn2)CN1 | 11.8% (inactive) |
| COc1ccc(-c2onc(C)c2C)cc1S(=O)(=O)NCCc1ccccc1 | 17.3% (inactive) |
| CCOc1ccccc1NC(=O)C1=C(C)Nc2ncnn2C1c1ccc(NC(C)=O)cc1 (stereo not given) | -19.2% (inactive) |
| C#C[C@]1(O)CC[C@H]2[C@@H]3CCC4=CC(=O)CC[C@@H]4[C@H]3CC[C@@]21CC | 3.56% (inactive) |
| CN(c1ccccc1)c1cc(=O)c2ccnc(Nc3cccc([S+](C)(=O)[O-])c3)c2o1 | -11.6% (inactive) |
| COc1ccc2ncc3c(-c4ccc(C)c(C)c4)nn(CC(=O)NC4CCCC4)c3c2c1 | -25.8% (active) |
| Cc1cccc(C)c1-c1nc(C(=O)N2CCN(c3ncccn3)CC2)n2ccccc12 | 8.82% (inactive) and 13.4% (inactive) |
| Cc1ccc(SCC(=O)Nc2ccc3oc(-c4ccccc4C)nc3c2)cc1 | 18.6% (inactive) |
| CC(C)(C)c1ccc(C(=O)Nc2cc(Cl)c(Br)cc2C(=O)O)cc1 | -35.3% (active) |
| O=C(NCC1CCCCC1)[C@@H]1CCCN1c1ccnc2ccnn12 | -2.98% (inactive) |
| CCOc1ccc(N2CC(c3nc4ccccc4n3CCOc3ccc(OC)cc3)CC2=O)cc1 (stereo not given) | -11.8% (inactive) |
| O=C(NCc1ccccc1)c1c(-c2ccccc2)cc(=O)n2c1CCCC2 | 5.1% (inactive) |

| Structure (SMILES) | activity change |
| --- | --- |
| COCCO[C@H]1C(=O)N(C2CCN(C(=O)c3ccsc3)CC2)[C@H]1c1ccncc1 | 6.99% (inactive) |
| CC1=C(C(=O)Nc2ccccc2Cl)C(c2cccs2)n2ncnc2N1 (stereo not given) | -26.4% (active) |
| Cc1cn2nc(C(=O)Nc3cc(F)cc(F)c3)cc2c(N(C)Cc2ccccc2)n1 | -5.8% (inactive) |
| COc1ccccc1N1CCN(S(=O)(=O)CCNC(=O)COc2ccc(F)cc2)CC1 | -44.5% (active) |
| CN(C)C(=O)c1ccc2oc(-c3ccnc(Cl)c3)nc2c1 | -35.6% (active) |
| O=C(NCCc1ccccc1F)c1ccc2nnc(-c3ccc(F)cc3)n2c1 | 1.1% (inactive) |
| CCCn1c(C)cnc1C1CCN(S(C)(=O)=O)C1 (stereo not given) | 2.78% (inactive) |
| FC(F)(F)c1ccc(CN2CCC3(CC(c4cccc(C(F)(F)F)c4)=NO3)C2)cc1 (stereo not given) | -5.41% (inactive) |
| COc1ccccc1-c1cccc(C(=O)N2CCN(C(=O)Cc3ccc(F)cc3)CC2)c1 | 5.42% (inactive) |
| Cc1ccncc1C(=O)N1CCC2(CC1)CC(c1ccccc1)C(=O)N2C (stereo not given) | -28.9% (active) |
| O=C(c1ccccc1)N1CCNc2cnc(Nc3cccc(C(F)(F)F)c3)nc2C1 | 4.76% (inactive) |
| CCOc1ccccc1CNC(=O)C1CCCN(S(=O)(=O)c2ccc3c(ccn3C)c2)C1 (stereo not given) | -3.08% (inactive) |
| COC[C@H]1C[C@@H](NC(=O)c2ccc(C#N)cc2)[C@H](O)[C@@H]1O | -1.35% (inactive) |
| COc1ccc(-c2nn(CC(=O)Nc3ccccc3F)c3c2cnc2ccc(F)cc23)cc1 | 6.83% (inactive) |
| COc1ccc(-c2cc(C(=O)NCC(F)(F)F)c3c(C4CCCN4)nn(C)c3n2)cc1 (stereo not given) | -2.22% (inactive) |
| O=C(Nc1ccc(F)cc1)c1nc2cccnc2n(Cc2ccccc2)c1=O | 14.3% (inactive) |
| Cc1ccc(CNC(=O)CCc2c(C)nc3c(c(C)nn3-c3ccccc3)c2C)cc1 | -26.3% (active) |
| O=C(NCC1CCOCC1)Nc1cccc(Cl)c1 | 18.6% (inactive) |
| Cc1ccc2c(c1)N(CC(=O)NCCc1ccc(Cl)cc1)C(=O)c1cccnc1O2 | -4.44% (inactive) |
